Compound activity as filed in PubChem BioAssay.
Pf Dd2 growth – Plasmodium falciparum Dd2 growth inhibition; P. falciparum Dd2 growth, SYBR Green, 72 h; Potency, µM (highest dose often 28.9 µM), without a hit: at the highest dose activity, negative = inhibition, actives largely listed as inhibitors; 120,000 compounds, 4.3% hits; active = well fitted inhibition curve with a large enough effect;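 also: plate controls were DMSO vehicle for no effect and reference drug for full effect; nearly all actives have a fitted effect of over 65% in size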
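Readout: SYBR Green fluorescence, 485 nm excitation, 535 nm emission, after ~16 h lysis at 37C. Before that, Dd2-infected red cells (2.5% hematocrit) grew 72 h with compound, 29 uM top final concentration.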
* marks the source's active call; other numbers are inactive results; i = inactive; [ ] = remark or other dose. Many of the other results were omitted from the sample, so hits are more common in it than they were. Potency is read from the fitted curve at half-maximal effect.

SMILES	Pf Dd2 growth
O=C(CCc1ccccc1)N1CCN(C(=O)c2nnn3c2COC(c2ccc(Cl)cc2)C3)CC1 (configuration not stated)	-19%
COC[C@H]1CCCN1Cc1nc(C2(O)CCN(CC(C)C)CC2)cs1	i
CCN(Cc1ccccc1)C(=O)c1cc2c(N3CCCC3)nc(C)cn2n1	i
Cc1ccc(NC(=O)N(Cc2ccc3c(c2)OCO3)C2CCN(Cc3ccccc3)CC2)cc1C	-28%
CCn1cc(C(=O)N2CCN(c3cc(C)ccc3C)CC2)c(=O)c2cc(S(=O)(=O)N3CCCCC3)ccc21	12%
COc1ccc(N2C(=O)C3(CCCCC3)C2C(=O)NCCN2CCc3ccccc3C2)cc1 (configuration not stated)	8.9µM*
Cc1ccc(C(=O)N2CCN(C(=O)N3CC4CC(C3)[C@H]3CCCC(=O)N3C4)CC2)cn1 (some centres not stated)	-10%
COc1ccc(CN2CCC3(CCC(=O)N(Cc4ccncc4)C3)CC2)c(F)c1	-8%
CC(NC(=O)c1ccc2nc(CCc3ccccc3)oc2c1)c1ccccc1 (configuration not stated)	-22%
COc1cc(-c2onc(C)c2C(=O)NCCc2ccc(F)cc2)cc(OC)c1OC	i
COc1ccc(CNC(=O)NCC2Cn3cccc3C(=O)N2C)cc1 (configuration not stated)	0%
COc1cc(C2c3c(oc4ccc(C)cc4c3=O)C(=O)N2Cc2ccc(F)cc2)ccc1O (configuration not stated)	-5%
COc1ccccc1OCCNC(=O)C1CCCN(c2cn[nH]c(=O)c2)C1 (configuration not stated)	3%
COc1cccc(CC(=O)N2CCN(C(=O)c3nnn4c3COC(c3ccc(C)cc3)C4)CC2)c1 (configuration not stated)	-12%
Cc1ncsc1CCC(=O)N1CC[C@@H]2[C@@H](CCC(=O)N2CCN)C1	-14%
CCOc1cc(CNc2ccc(O)cc2)cc(Cl)c1OCc1ccccc1	13µM*
Cc1nccnc1N1C[C@H](NC(=O)CN2CC(=O)NC2=O)[C@@H](C2CC2)C1	-8%
Cc1nc2c(NC3CCN(C(=O)c4cccn4C)CC3)cccn2n1	-11%
COC[C@@H]1CN(C(=O)c2cccc(C)n2)C[C@H]1c1ccccn1	0%
CCCCN(CCCC)CCCNC(=O)c1cc(-c2ccc(Cl)s2)nc2ccccc12	5.6µM*
Cc1ccc(-n2c(=O)c3cccnc3n2CC(=O)Nc2cc(C)cc(C)c2)cc1	-11%
CN(C)S(=O)(=O)c1ccc(C(=O)N2CC(=O)Nc3ccc(Br)cc3C2c2ccc(F)cc2)cc1 (configuration not stated)	0%
CNC(=O)N1CCC(C2CCN(C(=O)c3ccc(F)cc3Cl)C2)CC1 (configuration not stated)	4%
COc1ccc(C(=O)N2CCN3C(=O)N(Cc4ccccc4)C(=O)[C@H]3C2)cc1	-13%[44.1 µM]
Cc1cc(NC(=O)c2ccc3c(c2)OCCN(C2CCC2)C3)ccc1F	-9%[44.1 µM]
SMILES	Pf Dd2 growth
CC(C)(Oc1nn(CCN2CCOCC2)c2ccccc12)C(=O)NCc1ccccc1	11µM*
CCCOc1nccnc1NC1CCN(C(=O)c2ccsc2)CC1	13%[5.79 µM]
Cc1ccc2nc(C3CCN(Cc4cccs4)CC3)[nH]c(=O)c2c1	-1%[44.1 µM]
Cc1c(C(C)NC(=O)CCN2CCCCCC2=O)cnn1-c1cccc(F)c1 (configuration not stated)	-8%
CCOc1ncccc1CNC(=O)[C@H]1CNC[C@@H](C(=O)N2CCOCC2)C1	4%
C=CCOc1ccc(-c2nnc(CCC(=O)NCCOc3ccccc3)c(=O)[nH]2)cc1	-9%
CCc1ccccc1NC(c1nnc(-c2cccc(F)c2)o1)c1ccc(F)cc1Cl (configuration not stated)	13µM*
COCCN1CCCCCC(O)c2cc(C(=O)N3CCN(c4ncccn4)CC3)ccc21 (configuration not stated)	i
CNC(=O)c1ccc2c(c1)N(Cc1ccccc1Cl)C(=O)c1ccccc1S2	i
O=C(NC1CCCCC1)N1CCCCC1c1nc(-c2cnccn2)n[nH]1 (configuration not stated)	-14%
Cc1cnc(CN(C)C(=O)CC(c2ccccc2)c2ccc(Cl)cc2)[nH]1 (configuration not stated)	8.9µM*
CC(=O)N1CCCC1c1nc(C2CN(S(=O)(=O)c3c(C)noc3C)C2)no1 (configuration not stated)	-11%
Cc1ccc(NC(=O)C(=O)NCC(c2cccnc2)N2CCN(Cc3ccccc3)CC2)cc1C (configuration not stated)	5.6µM*
CCc1ccc(C(=O)N2CCC(c3n[nH]c(=O)n3Cc3ccc(F)cc3)CC2)cc1	-26%
O=C(O)CCC(=O)N1Cc2ccccc2CC2(CCCN2Cc2cccnc2)C1 (configuration not stated)	-7%
COc1ccc(OC)c(S(=O)(=O)N2CC(N(C3CCOCC3)S(C)(=O)=O)C2)c1	-9%
CCC1c2nccn2CCCN1C(=O)C1CCOCC1 (configuration not stated)	-4%
COCCCN1Cc2cc(NC(=O)Cc3ccc(OC)cc3)ccc2OC(C)C1=O (configuration not stated)	i
NC(=O)c1ccnc(-c2cc(NCc3ccccn3)nc3[nH]ccc23)c1	-25%
Cc1cc(NC(=O)CCCn2c(C)c3cnn(-c4ccccc4)c(=O)c3c2C)ccc1Br	11µM*
Cc1nn(-c2ccc(F)cc2)c(C)c1[C@@H]1C=C[C@@H](NC(=O)c2ccco2)C1	6.3µM*
